In all, about 5,500 compounds went through this assay and about 2,000 (36%) were called active. Inconclusive results (about 18%) are left out. No stated cut-off is given here; in the data, active means normalized growth mostly below about 0.91 (no sharp cut-off); inconclusive means no clear call, values can overlap the other calls; inactive means mostly above about 0.92. Some of the results follow.
Assay: chemical genetic growth profiling, strain panel (AID 1159580);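 further: tested at 20 µM; growth read once vehicle control cultures reached saturation at 30 °C; 1 = growth at the plate median or of vehicle wells; lower values mean less growth of the strain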
Details: S. cerevisiae deletion strains, growth OD

Measured: normalized growth

Cc1cn([C@H]2C=C[C@@H](CO)O2)c(=O)[nH]c1=O
inactive: locus YAL040C, strain CLN3, active compounds read low 0.999 | locus YCL061C, strain MRC1 (second series), active compounds read low 1.01 | locus YDR363W, strain ESC2, active compounds read low 0.976 | locus YER002W, strain NOP16, active compounds read low 1 | locus YGR078C, strain PAC10, active compounds read low 1.02 | locus YMR263W, strain SAP30, active compounds read low 0.998 | locus YMR307W, strain GAS1, active compounds read low 0.994 | locus YNL175C, strain NOP13, active compounds read low 0.993 | locus YNL197C, strain WHI3, active compounds read low 0.995 | locus YNL224C, strain SQS1, active compounds read low 1 | locus YNL322C, strain KRE1, active compounds read low 0.994 | locus YOR083W, strain WHI5 (second series), active compounds read low 1.06 | locus YPL055C, strain LGE1, active compounds read low 0.974 | locus YPL241C, strain CIN2, active compounds read low 1

Reference: PubChem BioAssay AID1159580 (chemical genetic matrix, 2015)
